# A selection: hits, their analogues and other compounds. The true share with any hit is near 1.9%.
# PriA SSB inh: blocks PriA binding to SSB C-terminal tail; AlphaScreen SSBct-PriA binding, biotinylated peptide; inhibition, % at 33 µM; actives 0.6% (n = 430,000); AID 1272365; in the data active = inhibition mostly above about 37%, no sharp cut-off; inactive = mostly below about 20%
# RecA splice inh: blocks M. tuberculosis RecA intein splicing | P9WHJ3 | cell-free RecA intein splicing, fluorescence | inhibition, % (concentration not given with the values) | actives 0.75% (n = 290,000); in the data active = inhibition above about 30%
# Target sequence (P9WHJ3 whole entry, looked up, canonical isoform): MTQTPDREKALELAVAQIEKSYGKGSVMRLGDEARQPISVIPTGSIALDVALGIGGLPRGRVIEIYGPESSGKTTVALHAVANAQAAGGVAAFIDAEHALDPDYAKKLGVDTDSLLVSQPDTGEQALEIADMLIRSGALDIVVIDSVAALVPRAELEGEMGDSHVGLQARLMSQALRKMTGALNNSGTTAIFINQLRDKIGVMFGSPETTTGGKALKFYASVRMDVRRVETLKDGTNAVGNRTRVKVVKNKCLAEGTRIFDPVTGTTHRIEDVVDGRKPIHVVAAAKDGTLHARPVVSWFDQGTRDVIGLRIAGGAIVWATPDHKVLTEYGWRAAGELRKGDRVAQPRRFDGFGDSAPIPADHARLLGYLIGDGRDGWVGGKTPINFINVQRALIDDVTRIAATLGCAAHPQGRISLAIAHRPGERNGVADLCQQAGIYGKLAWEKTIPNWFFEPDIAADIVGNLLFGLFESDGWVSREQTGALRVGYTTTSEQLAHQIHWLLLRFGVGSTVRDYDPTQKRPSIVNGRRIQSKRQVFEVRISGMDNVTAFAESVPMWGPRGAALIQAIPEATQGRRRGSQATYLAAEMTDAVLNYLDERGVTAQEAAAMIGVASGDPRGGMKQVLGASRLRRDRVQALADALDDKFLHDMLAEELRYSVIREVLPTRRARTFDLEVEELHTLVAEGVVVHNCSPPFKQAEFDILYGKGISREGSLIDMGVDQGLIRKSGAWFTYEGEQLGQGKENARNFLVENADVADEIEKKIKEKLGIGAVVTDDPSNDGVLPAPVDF
# PrPC TRFRET: inhibitors of human cell surface prion protein PrPC | actives 0.43% (n = 370,000) | inhibition, % at 13.8 µM | AID 720596 | TR-FRET read-out; in the data active = inhibition above about 24%
# PfHsp40 yeast: restores yeast growth despite PfHsp40 toxicity | actives 0.68% (n = 340,000) | growth rescue, % at 12.5 µM | AID 504582 | S. cerevisiae expressing PfHsp40, growth rescue, ATP luminescence; in the data active = growth rescue above about 28%, passing the limit was not always enough;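 also: yeast W303a lacking pdr1 and pdr3 grown in galactose medium; growth measured after three days at 30 °C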
# PrP 5UTR inh: suppresses PrP 5' UTR mRNA reporter expression | inhibition, % (no concentration beside the values) | actives 0.35% (n = 340,000) | cell-based PrP 5' UTR mRNA reporter, plate reader; in the data active = inhibition above about 52%
# BJeLR lethal: BJeLR cell viability loss; BJeLR (HRASV12) viability, CellTiter-Glo ATP luminescence, 48 h; inhibition, % (test concentration not listed); actives 0.17% (n = 300,000); in the data active = inhibition above about 50%
# Numbers stand for hits; – = inactive; ? = inconclusive; · = no result shown; ! = not confirmed by another sample.
SMILES,PriA SSB inh,RecA splice inh,PrPC TRFRET,PfHsp40 yeast,PrP 5UTR inh,BJeLR lethal
Cn1c(=O)[nH]c(=O)c2c1nc1n2CCCN1c1ccc(S(N)(=O)=O)cc1,–,·,·,·,·,·
CCOC(=O)c1cc(-c2ccc(N)cc2)sc1N,49.7,–,–,–,–,–
O=C1COc2ccc(C(=O)CCl)cc2N1,–,32,–,–,–,–
COC(=O)c1c(NC(=O)c2ccccc2)sc2c1CC(C)(C)NC2(C)C,–,–,–,–,–,–
CN1CCCc2cc(CCNS(=O)(=O)c3cccs3)ccc21,71.0,·,·,·,·,·
CC1CCCCN1S(=O)(=O)c1ccc(C(=O)Nc2nnc(C3CCCO3)o2)cc1 (stereo not drawn),–,·,·,·,·,·
O=C(c1ccc2nsnc2c1)N1C2CCC1CC(S(=O)(=O)c1ccccc1)C2 (stereo not drawn),74,·,·,·,·,·
Cc1ccsc1C=NN=Cc1sccc1C,–,·,·,·,·,·
O=C(C1=C[C@H](c2ccc3c(c2)OCO3)C[C@H](OCc2ccc(CO)cc2)O1)N1CCCCCCC1,41,–,–,–,–,–
COC(=O)Cc1[nH]nc2c1C(c1cc(OC)c(OC)c(OC)c1)C(C#N)=C(N)O2 (stereo not drawn),–,–,–,–,–,–
O=C1CCN(N=Nc2cccc(Cl)c2)N1,·,40,·,·,·,–
COc1ccc(/C=C/c2cc(-c3ccc(C)cc3)o[n+]2C)cc1,–,–,–,–,–,63
O=C(O)Cn1cc2c(n1)CCCCC2,–,–,–,30,–,–
COc1ccc(-c2csc(CN3CCN(C(=O)c4ccc(Br)o4)CC3)n2)cc1,44.0,·,·,·,·,·
O=C(CCl)Nc1sccc1C(=O)c1ccccc1,–,57,–,–,–,–
Cc1nc(N2CCN(C(=O)COc3ccc(Cl)cc3Cl)CC2)cc(C(F)(F)F)n1,–,·,·,·,·,·
COCCCNC(=O)Cc1c(C)c2c(cc(C)c3c(C(C)(C)C)coc32)oc1=O,–,–,–,–,–,65.6
COc1ccc(Cl)cc1NC(=O)C(=O)NCCc1ccc2c(c1)CCCN2C,–,·,·,·,·,·
CCC(C(=O)NCc1ccc2c(c1)cc(C)n2C)c1ccccc1 (stereo not drawn),–,·,·,·,·,·
O=c1cnnc(N/N=C/c2ccccn2)[nH]1,·,–,–,?,–,63.2
CCc1ccc2ncc(C#N)c(Nc3cc(C)cc(C)c3)c2c1,–,·,·,·,·,·
O=c1nc(NN=Cc2ccccn2)cn[nH]1,81.5,·,·,·,·,·
COc1ccccc1NC(=O)NCCc1ccc2c(c1)CCCN2C,56,·,·,·,·,·
N#C/C(=C/c1cn(-c2ccccc2)nc1-c1cccc(OCc2ccc(F)cc2)c1)C(=O)NCCCn1ccnc1,–,–,–,–,–,–
NC(=O)C1CCN(c2ccc3cccc(OCC(=O)NCc4ccccc4Cl)c3n2)CC1,–,·,·,·,·,·
SMILES,PriA SSB inh,RecA splice inh,PrPC TRFRET,PfHsp40 yeast,PrP 5UTR inh,BJeLR lethal
O=C(N/N=C/c1c(O)n(Cc2ccccc2)c(=O)[nH]c1=O)c1ccccc1O,·,–,–,97,–,–
O=C(NN=CC1C(=O)NC(=S)N(c2ccccc2)C1=O)c1cc(Br)c(O)c(Br)c1 (stereo not drawn),61.8,·,·,·,·,·
COc1ccc(-c2ccc(SCC(=O)NCc3ccc4c(c3)OCO4)nn2)cc1OC,–,–,–,–,–,–
O=C(Cn1cnc2c(sc3cccc(F)c32)c1=O)NCc1ccccc1,–,·,·,·,·,·
O=C(Cn1c(-c2ccccn2)nc2ccccc21)NCc1ccccc1,–,·,·,·,·,·
c1ccc(-c2ncc(-c3ccn[nH]3)s2)cc1,–,–,–,64.6,–,–
COc1ccc(OC)c(N(C(=O)c2snc(C(N)=O)c2N)C(C(=O)NCc2ccccc2)c2ccc(O)cc2)c1 (stereo not drawn),–,–,–,–,–,–
CC(=NNC(=S)Nc1ccccc1)c1c(O)n(C)c(=O)n(C)c1=O,–,·,·,·,·,·
Cc1ccc2[nH]c(=O)c(CN(Cc3ccco3)C(=O)c3cccs3)cc2c1,·,–,·,·,·,–
CN(C)CCCN(C(=O)c1ccc(S(=O)(=O)N(C)Cc2ccccc2)cc1)c1nc2cc3c(cc2s1)OCO3,40.0!,–,–,–,–,–
O=C(O)c1cc2n(n1)CCCO2,–,·,·,·,·,·
FC(F)(F)c1cccc(N2CCN(C(=S)NC3CCCCC3)CC2)c1,–,–,–,36.6,–,–
Nc1ccccc1Nc1cc(-c2cccc(Cl)c2)nn1-c1ccccc1,58,–,–,–,–,–
CCCN1CCCc2ccccc21,39,–,–,–,–,–
O=S1(=O)N=C(NN=Cc2ccccn2)c2ccccc21,82,·,·,·,·,·
COc1cc(C=NNc2nc(C)cc(C)n2)ccc1OC(=O)c1ccco1,–,·,·,·,·,·
COc1cc(N)c(C(O)c2nccc3cc(OC)c(OC)cc23)cc1OC (stereo not drawn),–,–,–,–,–,–
Cc1ccc(NC(=S)/C(=C(\[O-])c2ccc(F)cc2)[n+]2ccccc2)cc1,·,30.3,–,–,–,–
CCCn1c(=O)c2ccc(C(=O)NCC(C)C)cc2n2c(=O)n(Cc3ccc(Cl)cc3)nc12,–,·,·,·,·,·
O=C(OCn1ncc(Br)c(Br)c1=O)c1c(F)cccc1F,·,53,·,·,·,–
CCCNC(=O)CC(NS(=O)(=O)c1ccc(Cl)cc1)c1ccco1 (stereo not drawn),–,–,–,124,–,–
CCOC(=O)c1csc(NC(=O)c2ccc(C(=O)Nc3nc(C(=O)OCC)cs3)s2)n1,–,·,·,·,·,·
CC(=O)NC(=S)NNC(=O)C(c1ccccc1)c1ccccc1,–,–,–,62.4,–,–
C=CCn1c(-c2cccnc2Cl)nc2cc(Cl)c(Cl)cc21,–,–,–,–,–,–
CCOc1cc(/C=C2\CN(CC)C/C(=C\c3ccc(O)c(OCC)c3)C2=O)ccc1O,–,–,–,–,–,56.7
SMILES,PriA SSB inh,RecA splice inh,PrPC TRFRET,PfHsp40 yeast,PrP 5UTR inh,BJeLR lethal
CCOC(=O)Cc1cc(=O)n(-c2nc3ccccc3s2)[nH]1,–,–,–,139.7,–,–
CNC(=O)c1c(NC(=O)c2ccc(S(=O)(=O)N3CCCC3)cc2)sc2c1CCN(C(C)C)C2,·,–,–,·,·,–
CCSc1nnc(NC(=O)c2cccc(S(=O)(=O)N(C)c3ccccc3)c2)s1,–,–,–,30,–,–
CCOC(=O)C1=C(CC)OC(N)=C(C#N)C1c1ccsc1 (stereo not drawn),–,–,–,–,–,–
COc1cc(/C=C2\SC(=S)N(NS(=O)(=O)c3ccccc3)C2=O)cc(OC)c1OC,–,–,–,41,–,–
OC(Cn1cncn1)(c1ccc(F)cc1)c1ccc(Cl)cc1 (stereo not drawn),–,–,–,108.3,–,–
Cc1cc(N(C)C)ccc1N=Nc1ccc(N)cc1,93,–,–,–,–,–
C=C1C(=O)CC2=C1[C@](Cc1ccc(F)cc1)(C(=O)OC)N(C(=O)c1ccccc1)C2,·,·,–,·,·,·
CC1CN(c2ncnc3c2cnn3CCNC(=O)c2ccc(S(=O)(=O)N(C)C)cc2)CC(C)O1 (stereo not drawn),–,·,·,·,·,·
CN(C)CCCN(C(=O)c1ccc2ccccc2c1)c1nc2cc3c(cc2s1)OCO3,–,–,–,–,–,–
COc1cccc2c(=O)n(CC(=O)Nc3ccc(F)cc3)ccc12,104.2,–,–,–,–,–
O=C(/C=C/c1ccccc1)NC(NC(=S)Nc1cccc(Cl)c1)C(Cl)(Cl)Cl (stereo not drawn),–,–,–,–,78.8,–
CNC(=O)c1ccc(NC(=O)/C=C/c2cccc(F)c2)cc1,–,–,–,114.2,–,–
O=c1c2sccc2nc(SCc2nc(-c3ccccn3)no2)n1-c1ccc(Cl)cc1,–,·,·,·,·,·
Cc1nc(-c2cccs2)sc1C(=O)NCCn1ncccc1=O,–,·,·,·,·,·

# Assay outcomes from PubChem BioAssay.
